From PubChem BioAssay
This is one part of a sample in which hits are shown more often than they occur.
RmlCD inh 1536 – M. tuberculosis RmlC/RmlD inhibition; actives 0.03% (n = 160,000); RmlC+RmlD coupled enzyme assay, percent inhibition; primary screen in compound mixtures; inhibition, % at 3.6 µM; AID 1533; in the data active = inhibition mostly above about 34%, no sharp cut-off
Target sequence (P9WH09 whole entry, looked up): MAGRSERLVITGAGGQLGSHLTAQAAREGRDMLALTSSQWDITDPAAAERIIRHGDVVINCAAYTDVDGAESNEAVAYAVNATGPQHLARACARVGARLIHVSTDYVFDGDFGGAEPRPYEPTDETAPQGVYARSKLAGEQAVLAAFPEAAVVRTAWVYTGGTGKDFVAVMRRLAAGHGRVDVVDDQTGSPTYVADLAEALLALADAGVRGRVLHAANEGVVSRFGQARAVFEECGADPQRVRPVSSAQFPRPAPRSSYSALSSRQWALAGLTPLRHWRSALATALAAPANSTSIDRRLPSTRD
Target sequence (P9WH11 whole entry, looked up): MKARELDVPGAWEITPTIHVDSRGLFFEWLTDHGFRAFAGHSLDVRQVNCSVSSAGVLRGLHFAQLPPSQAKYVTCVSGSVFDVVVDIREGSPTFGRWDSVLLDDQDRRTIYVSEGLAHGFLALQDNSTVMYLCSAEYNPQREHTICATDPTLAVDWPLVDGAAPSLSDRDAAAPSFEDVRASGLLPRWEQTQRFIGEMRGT
Each line names hits and unclear results; the compound was inactive in the other large screens.

COc1ccc2cc3cc(C(=O)NCCCN4CCOCC4)oc3nc2c1	RmlCD inh 1536 51.0
COC(=O)Cc1c(C)c2ccc(OC(=O)c3ccco3)cc2oc1=O	RmlCD inh 1536 83.0
Cc1cccn2c(=O)c(C=NCCO)c(Nc3ccc(Cl)cc3)nc12	none
Cc1cccn2c(=O)c3cc(C(=O)NCCc4ccccc4)c(=N)n(CCCn4ccnc4)c3nc12	none
Cc1cccn2c(=O)c(C=Nc3ccc(Cl)cc3)c(NCCO)nc12	none
COC(=O)Cc1c(C)c2ccc(OC(C)C)cc2oc1=O	none
N#CC1=C(S)N(c2ccccc2)C2(CCCCC2)NC1=O	none
Cc1cc(C)c(NC(=O)COc2ccccc2C(=O)Nc2ccc3c(c2)oc2ccccc23)c(C)c1	RmlCD inh 1536 98.7
COc1ccc(/C=N/Nc2nc(-c3ccc(C)cc3)c(NC(C)=O)s2)cc1OC	none
COc1ccc(/C=N/NC(=O)c2sc3nc(C)cc(C)c3c2N)cc1	none
Cc1ccc(/C=C/C(=O)N2CC(=O)Nc3ccccc32)o1	none
O=C(COC(=O)c1ccc(S(=O)(=O)Nc2ccccc2)cc1)NCCC1=CCCCC1	none
CCOc1ncccc1C(=O)Nc1ccc2c(C)cc(=O)oc2c1	none
COC(=O)Cc1c(C)c2cc(Cl)c(OC(=O)c3ccco3)cc2oc1=O	none
Cc1ccc(-n2c(-c3ccco3)nc3nc4ccccc4nc32)cc1F	none
COc1cccc(/C=N/NC(=O)c2cc3c(OC)cccc3[nH]2)c1OC	none
COCCCn1c(=N)c(C(=O)NCC2CCCO2)cc2c(=O)n3cccc(C)c3nc21 (stereo not given)	none
COc1ccc2cc3cc(C(=O)NCCN4CCN(Cc5ccccc5)CC4)oc3nc2c1	none
O=C(CSc1cccc[n+]1[O-])NN(c1ccccc1)c1ccccc1	none
COc1ccc(OC)c(/C=N/NC(=O)c2cc3c(OC)cccc3[nH]2)c1	none
O=C(Nc1ccc(F)cc1)C1C(c2ccccc2)C1(Cl)Cl (stereo not given)	none
CCOc1cc(/C=N\Nc2nc(-c3ccc(C)cc3)c(NC(C)=O)s2)ccc1O	none
CCCNc1nc(-c2cc(-c3ccc(Cl)cc3)on2)cc(C(C)C)n1	none
O=C(O)CNC(=O)CCCn1nnc2ccccc2c1=O	none
CCCn1c(=N)c(C(=O)NCC2CCCO2)cc2c(=O)n3cccc(C)c3nc21 (stereo not given)	RmlCD inh 1536 108.9
CN(c1ccccc1)S(=O)(=O)c1cccc(NC(=O)c2cc(=O)c3ccccc3o2)c1	none
Cc1c(O)c(=O)ccn1C	none
CCOc1ccccc1OCC(=O)NN1Cc2ccccc2C1=N	none
CCCCOCCCn1c(-c2ccco2)nc2nc3ccccc3nc21	RmlCD inh 1536 56.6
Cc1cc(C)cc(OCC(=O)NNC(=O)CN2C(=O)c3ccccc3C2=O)c1	none
O=C(Cn1cc(C(F)(F)F)cc(Cl)c1=O)Nc1cc(Cl)cc(Cl)c1	none
CC(=O)Nc1sc(N/N=C/c2ccc(C)cc2)nc1-c1ccc(C)cc1	none
COCCOC(=O)C1=C(C)N=C2SCCC(=O)N2C1c1ccc(OC(=O)c2ccco2)cc1 (stereo not given)	none
COc1cccc(/C=N/NC(=O)c2cc3c(OC)cccc3[nH]2)c1O	RmlCD inh 1536 68.7
CCN1CCN(CCCNC(=O)c2cc3cc4ccc(OC)cc4nc3o2)CC1	none
Cc1cc(C)c2c(N)c(C(=O)c3ccccc3)sc2n1	none
Cc1cc2c(=O)[nH]c(Cc3ccccc3)nc2s1	none
C1CCN(CCCNC2C3CC4CC(C3)CC2C4)C1 (stereo not given)	none
CCn1c(-c2ccco2)nc2ccccc21	none
COc1ccc(C)cc1NC(=O)C(NCC1CCCO1)c1ccccc1 (stereo not given)	none
COc1cc(/C=N/NC(=S)Nc2cccc(S(=O)(=O)N(C)C)c2)ccc1O	none
COc1cc(/C=C(\C#N)c2nc3ccccc3s2)ccc1OCC(=O)Nc1ccccc1	none
COc1ccccc1NC(=O)COc1ccccc1C(=O)Nc1ccccc1	none
CC(=O)Nc1sc(N/N=C/c2ccc(N(C)C)cc2)nc1-c1ccc(C)cc1	RmlCD inh 1536 63.6
Cc1cc(C)c2c(N)c(C(=O)N/N=C/c3cccs3)sc2n1	RmlCD inh 1536 54.9
CCCCOc1ccc(NC(=O)C2OC3OC(C)(C)OC3C3OC(C)(C)OC23)cc1 (stereo not given)	none
CCCCc1nnc(NC(=O)c2nc3nccc(C)n3n2)s1	none
COCCCn1c(=N)c(C(=O)NCC2CCCO2)cc2c(=O)n3ccccc3nc21 (stereo not given)	none
O=C(COC(=O)c1ccc[nH]c1=O)NC1CCCCC1	none
Cc1cccn2c(=O)c(C=Nc3ccccc3)c(NCCO)nc12	RmlCD inh 1536 54.5
CCNC(=O)c1cc2c(=O)n3cccc(C)c3nc2n(CCc2ccccc2)c1=N	RmlCD inh 1536 32.2
O=C1NC(=O)C2C1C(c1cccs1)NN2Cc1ccccc1 (stereo not given)	none
CCCC12CN3CC(C)(CN(C1)C3c1cccs1)C2=O (stereo not given)	none
CCCCNC(=O)c1cc2c(=O)n3cccc(C)c3nc2n(Cc2ccccc2)c1=N	none
CC(=O)Nc1sc(/C(C#N)=C/c2ccc(Cl)c(Cl)c2)nc1-c1ccc(C)cc1	RmlCD inh 1536 75.4
Cc1cccc(-n2c(SCc3cc(=O)n4c(C)cccc4n3)nc3[nH]ncc3c2=O)c1	none
CCC(C)NC(=O)C1CCN(S(=O)(=O)N2CCC3(CC2)OCCO3)CC1 (stereo not given)	none
